INS promoter inh: inhibitors of insulin promoter-driven GFP, primary screen, imaging, TRM-6 cells (human fetal islet line), eGFP reporter, cell count. reporter expression induced with tamoxifen. inhibition, % at 2 µM. AID 1273, 2008. actives 0.9% (n = 130,000);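 active means inhibition above the mean plus 3 SD, with well images judged a real hit on visual review, cut at about 60% in these data, passing the limit was not always enough; inconclusive means inhibition over the cutoff but images rejected on review; inactive means inhibition not above the cutoff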
KCC2 mod: KCC2 cotransporter modulators, thallium flux, primary screen, cell-based, HEK293 KCC2, FluoZin-2 fluorescence, MLSMR; Solute carrier family 12 member 5 (Homo sapiens), Q9H2X9; KCC2 cells, thallium flux FluoZin-2 fluorescence; B-score of Tl+ flux slope (higher = more flux/activation; lower = inhibition) at 10 µM; actives 2.2% (n = 190,000); AID 1456, 2008;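 active means thallium flux slope and its plate-corrected score both differing from the plate sample mean at a set confidence after two filtering rounds, in either direction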;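 further: slope of fluorescence scaled to starting intensity during 10 to 20 s after thallium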
Target sequence (Q9H2X9 whole entry, looked up): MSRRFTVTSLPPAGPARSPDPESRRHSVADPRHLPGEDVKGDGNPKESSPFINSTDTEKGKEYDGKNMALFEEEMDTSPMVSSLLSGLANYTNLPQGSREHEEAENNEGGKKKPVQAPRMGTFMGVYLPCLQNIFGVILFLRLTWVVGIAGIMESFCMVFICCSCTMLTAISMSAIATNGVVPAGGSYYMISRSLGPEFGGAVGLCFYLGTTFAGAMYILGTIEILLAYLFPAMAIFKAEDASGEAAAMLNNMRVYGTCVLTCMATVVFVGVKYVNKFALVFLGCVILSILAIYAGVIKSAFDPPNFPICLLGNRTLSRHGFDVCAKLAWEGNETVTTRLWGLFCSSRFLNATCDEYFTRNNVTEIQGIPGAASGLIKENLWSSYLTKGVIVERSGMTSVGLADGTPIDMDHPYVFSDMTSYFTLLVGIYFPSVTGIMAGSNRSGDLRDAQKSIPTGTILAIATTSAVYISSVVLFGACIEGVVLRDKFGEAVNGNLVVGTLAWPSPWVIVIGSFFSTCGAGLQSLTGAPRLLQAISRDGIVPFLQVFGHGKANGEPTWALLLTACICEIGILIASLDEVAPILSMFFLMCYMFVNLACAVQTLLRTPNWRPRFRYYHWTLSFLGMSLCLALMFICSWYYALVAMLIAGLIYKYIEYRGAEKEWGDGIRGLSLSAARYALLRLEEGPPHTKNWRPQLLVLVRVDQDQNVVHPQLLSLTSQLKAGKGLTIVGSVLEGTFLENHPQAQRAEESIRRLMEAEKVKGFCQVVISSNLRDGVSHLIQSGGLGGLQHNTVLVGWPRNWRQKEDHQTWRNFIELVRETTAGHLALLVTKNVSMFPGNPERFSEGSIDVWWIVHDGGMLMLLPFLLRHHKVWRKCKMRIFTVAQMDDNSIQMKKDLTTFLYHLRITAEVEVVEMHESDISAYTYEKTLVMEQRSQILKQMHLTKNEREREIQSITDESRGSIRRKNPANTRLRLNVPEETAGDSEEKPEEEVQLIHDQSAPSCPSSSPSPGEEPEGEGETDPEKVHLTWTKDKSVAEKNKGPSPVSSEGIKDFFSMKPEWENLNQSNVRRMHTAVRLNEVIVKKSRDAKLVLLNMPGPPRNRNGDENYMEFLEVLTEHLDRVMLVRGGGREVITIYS
Lmaj promast: Leishmania major promastigote growth inhibition, primary screen. actives 9% (n = 200,000). Leishmania major promastigotes, resazurin fluorescence viability. inhibition, % at 10 µM; in the data active means inhibition above about 50%;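 further: promastigotes grown with compound for 44 hours at 28 °C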
WT yeast gro inh: growth inhibition of WT strain, primary screen, mitochondrial fusion inhibitor project, WT and mutant strains, chemical genetic; actives 2.1% (n = 190,000); inhibition, % at 10 µM; mitochondrial fusion phenotypic screen; in the data active means inhibition above about 58%; tested in S. cerevisiae
Insulin prom up: insulin promoter activators in MIN6 cells, imaging, high-content screening, mouse beta cells; MIN6 insulin promoter-GFP reporter; stronger effect = higher value; z-score at 5 µM; actives 0.3% (n = 190,000); AID 1625, 2009;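 active means z-score above 3 at 5 µM with at least 500 cells counted in the well; inconclusive means wells under 500 cells, flagged as cytotoxic or low count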
ROMK primary: ROMK potassium channel modulators, primary screen, cell-based, thallium flux, MLSMR library; ATP-sensitive inward rectifier potassium channel 1 (Homo sapiens), P48048; Tet-inducible ROMK, thallium flux fluorescence; actives lie on both sides; B-score at 10 µM; actives 2% (n = 130,000);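 active means signal ratio slope over the read window, or its plate-corrected B-score, at least 3 SD from the plate mean, either direction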;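 further: B-score of the F/F0 ratio slope over 7 to 12 s after thallium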
KCC2 sec1: KCC2 modulators in sodium-free buffer, confirmation, cell-based, HEK293 KCC2, thallium flux, secondary assay; FluoZin2 fluorescence; stronger effect = higher value; shares compounds with KCC2 mod; AID 1713, 2009; normalised thallium flux (F/F0 slope) at 10 µM; actives 15% (n = 3,700);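 active means thallium flux slope above the same plate's solvent-only control mean plus 3 SD; inconclusive means the two replicate wells disagree; inactive means no significant difference from solvent-only control wells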
KCC2 bumet counter: thallium flux persisting under bumetanide in KCC2 cells, confirmation, counter-screen for KCC2 modulator project, cell-based, HEK293 KCC2, FluoZin2, secondary assay 3; shares compounds with KCC2 mod; HEK293-KCC2 + bumetanide/ouabain; stronger effect = higher value; normalized thallium flux at 10 µM; actives 49% (n = 3,700);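 active means thallium entry rate above the same plate's blocked-transporter control wells by more than 3 SD; inconclusive means the two repeat wells disagree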;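 further: raw slope of fluorescence over initial fluorescence between 10 and 20 s after thallium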
KCC2 secondary2: KCC2 modulators without ouabain present, confirmation, cell-based, HEK293 KCC2, thallium flux, FluoZin2, secondary assay 2 | shares compounds with KCC2 mod | thallium flux FluoZin2 fluorescence; actives lie on both sides; F/F0 rise rate, 10–20 s post-thallium | AID 1715, 2009 | actives 23% (n = 3,700) | normalized thallium flux at 10 µM;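 active means thallium flux slope more than 3 SD above or below the plate's solvent-only control mean, mostly below; inconclusive means the two repeat wells disagreed; inactive means no significant shift from solvent-only controls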;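 further: raw slope with 0.1% DMSO as baseline and bumetanide as block control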
HEK counter1: thallium flux modulation in parental HEK cells, confirmation, counter-screen for KCC2 modulator project, cell-based, counterscreen 1; shares compounds with KCC2 mod; HEK293 parental cells, thallium flux FluoZin2, ouabain; baseline-ratio fluorescence slope, 10–20 s after thallium; thallium flux rate (normalised fluorescence) at 10 µM; actives 46% (n = 3,700); AID 1716, 2009;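 active means thallium flux rate significantly above the same plate's solvent-only control wells, beyond their mean plus 3 SD; inconclusive means the two replicate wells gave conflicting results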
KCC2 retest ouab: KCC2 inhibitors and activators, ouabain retest, confirmation, HEK-KCC2 cells; shares compounds with KCC2 mod; HEK293-KCC2, thallium flux FluoZin2 fluorescence; bidirectional: low = inhibitor, high = activator; raw Tl+ flux slope (below DMSO = inhibition, above = activation) at 10 µM; actives 48% (n = 3,700);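 active means thallium flux slope beyond 3 SD from same-plate DMSO control mean in most replicates, usually higher, sometimes lower; inconclusive means repeat tests gave conflicting results; inactive means no significant difference from controls in most replicates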;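 further: slope of initial-normalized fluorescence between seconds 10 and 20 after thallium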
HEK counter2: native HEK Tl+ uptake effects, second counter-screen – HEK cells, counterscreen 2, counter-screen for KCC2 modulator project, confirmation. thallium flux slope at 10 µM. HEK293 parental, thallium flux FluoZin-2 fluorescence slope. actives 33% (n = 3,700). shares compounds with KCC2 mod. AID 1718, 2009;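 active means thallium flux slope above the same plate's solvent-control mean plus 3 SD in both duplicate wells; inconclusive means duplicate wells that disagreed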;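 further: run without ouabain in cells lacking the KCC2 cotransporter; slope of fluorescence scaled to its starting value between 10 and 20 s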
* marks the source's active call; other numbers are inactive results; i = inactive; ? = inconclusive; . = not tested or not shown. Only some compounds are listed: those with a hit (about 12% of all), similar ones and a draw of the others.

SMILES	INS promoter inh	KCC2 mod	Lmaj promast	WT yeast gro inh	Insulin prom up	ROMK primary	KCC2 sec1	KCC2 bumet counter	KCC2 secondary2	HEK counter1	KCC2 retest ouab	HEK counter2
Cc1ccccc1-n1c(=S)[nH]c2nc3c(cc2c1=O)CCCC3	.	25*	-4	-1	-0.12	0.51	0.025*	0.069*	0.045*	0.046*	0.043*	0.035*
CCCn1c(=S)[nH]c2cc(OC)c(OC)cc2c1=O	61	11*	1	-4	-0.49	-0.73	0.013*	0.022*	0.034	?	?	?
O=C(c1cccc(S(=O)(=O)N2CCOCC2)c1)N1CCN(Cc2ccc3c(c2)OCO3)CC1	.	0.018	2	-12	.	0.062	.	.	.	.	.	.
O=C(Nc1ccnc(-c2cccnc2)n1)c1ccc(Cl)c(Cl)c1	27	.	1	1	0.98	1.8	.	.	.	.	.	.
COc1ccccc1NC(=O)c1ccc(CN(c2cc(Cl)ccc2C)S(=O)(=O)c2ccccc2)cc1	36	.	2	0	-1.1	0.16	.	.	.	.	.	.
O=C(Nc1ccc2c(c1)OCCO2)c1ccccc1F	-29	.	-9	2	0.9	-0.21	.	.	.	.	.	.
C/C(=N\NC(=O)c1cc(C)oc1C)c1ccc2c(c1)OCO2	.	0.49	-2	6	-0.09	-0.77	.	.	.	.	.	.
COc1ccc(S(=O)(=O)N2c3cc(C)ccc3OCC2C(C)(C)C)cc1 (stereo not given)	33	.	3	1	.	.	.	.	.	.	.	.
Cc1cc(C)cc(OCC(=O)N/N=C/c2ccccn2)c1	.	-0.68	.	.	0.76	.	.	.	.	.	.	.
Cc1cc(N2CCN(c3ccccc3)CC2)nc(-c2ccccc2O)n1	7	0.18	3	26	0.66	-1	.	.	.	.	.	.
COc1ccc(C(=O)/C=C/c2cn(CC(O)CN3CCOCC3)c3ccccc23)cc1 (stereo not given)	35	0.045	37	8	1.5	-0.81	.	.	.	.	.	.
COCc1cc(N2CCCC2)nc(-c2ccccc2)n1	27	-3.5*	6	-11	0.01	-0.38	0.0066	0.0042	0.028	0.0067	0.018	0.0096
CCC(C)(C)n1nnnc1C(c1cccnc1)N1CCN(c2cccc(C(F)(F)F)c2)CC1 (stereo not given)	-24	-3.2*	95*	14	1.9	.	0.0068	0.0039*	0.031	?	0.018	0.01
Cc1ccc(OCC(=O)NC(=S)Nc2ccc(Br)cn2)cc1	.	31*	.	.	-0.47	.	0.013*	0.032*	0.032	0.058*	0.037*	0.022*
Cc1cc(=O)oc(C)c1C(=O)OCC(=O)c1ccc2ccccc2c1	.	-1.3	-5	2	0.25	-0.02	.	.	.	.	.	.
O=C(NNC(=S)Nc1ccc(Cl)c(Cl)c1)c1ccccn1	.	11*	96*	6	-0.46	0.54	0.013*	0.037*	0.031	0.019*	0.051*	0.012*
CCn1c(SCC(=O)Nc2cc(S(=O)(=O)N3CCOCC3)ccc2OC)nnc1-c1ccncc1	.	-0.48	-5	-5	-0.77	1.4	.	.	.	.	.	.
Cc1ccc(Nc2c([N+](=O)[O-])c(=O)oc3ccccc23)cc1C	.	-2.8*	4	8	.	0.13	0.018	0.0042	0.03	?	0.014	0.009
Cc1[nH][nH]c(=O)c1C(c1ccc(-c2ccc(C(=O)O)cc2)o1)c1c(C)[nH][nH]c1=O	.	-0.16	-6	-9	0.33	0.95	.	.	.	.	.	.
Cc1cc(C)n2c(Br)c(CSc3nc4ccccc4s3)nc2n1	31	-3.7*	3	16	-0.07	-1.5	0.0069	0.0051	0.027*	0.0061*	0.016*	0.0096
O=C(Nc1nc(=O)n(C(=O)c2cccc(C(F)(F)F)c2)s1)c1ccccc1	.	-4.3*	.	.	-0.17	.	0.0057	0.0044	0.024*	0.0069	0.016*	0.0093
CC1CCCC(NC(=O)COC(=O)CCSc2ccccc2)C1C (stereo not given)	0	.	-8	-9	-0.46	0.38	0.0076	0.0059	0.034	0.0069	0.017*	0.01
O=C(COC(=O)Cc1ccccc1F)Nc1cc(S(=O)(=O)N2CCOCC2)ccc1N1CCCC1	.	-1.8	1	-8	0.49	.	.	.	.	.	.	.
CCCc1nc(-c2cc3ccc(C)cc3[nH]c2=O)no1	-26	0.2	22	0	.	.	.	.	.	.	.	.
O=C(Nc1ccc2c(c1)OCO2)C1CC(c2ccccc2Cl)=NO1 (stereo not given)	-125	-1.1	-5	-13	-1.2	-0.32	.	.	.	.	.	.
O=C(c1ccccc1)C1CCN(C(=O)c2cccs2)CC1	.	-1.1	.	.	-0.26	.	.	.	.	.	.	.
O=[N+]([O-])c1ccc(/C=N/NC(=S)Nc2ccccc2C(F)(F)F)o1	.	21*	19	14	-0.01	1.1	0.0072	0.046*	0.051*	0.027*	0.054*	0.021*
CCC(=O)Nc1ccc(NC(=O)c2ccco2)cc1	43	.	-3	-1	0.21	0.08	0.01	0.0094*	0.034	0.009*	0.023	?
N#Cc1c(N)nc2c3c(sc(=N)c2c1N)NC(=O)CC3c1ccccc1 (stereo not given)	-17	.	8	9	0.11	.	.	.	.	.	.	.
Cc1ccc2[nH]c(=O)c(CN(CCc3ccccc3)Cc3nnnn3CC3CCCO3)cc2c1 (stereo not given)	-37	-4.3*	25	2	-2.7	-2	?	0.0053	?	0.0072	0.017	0.011

Source: PubChem (several laboratories)
